This is an account of results in PubChem BioAssay (EPA / NIEHS).

Experiment [1] can be described thus: CCTE_Deisenroth_5AR_NBTE_donor: CCTE's 5alpha-reductase NanoBRET Target Engagement Assay […], Deisenroth Lab (AID 2284319). As to conditions: actives raise or lower the signal. The gist of the method: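 HEK293T cells were reverse transfected with an SRD5A2-NanoLuc vector for 20 h, exposed to test chemical (8 points, 10 nM - 29.9 uM) for 3 h, then testosterone tracer for 2 h more. Donor luminescence (460 nm) was read; bidirectional fit versus DMSO.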
A general note: BRET reads energy transfer from a luciferase to a nearby fluorophore.

A short description of experiment [2]: CCTE_Deisenroth_5AR_NBTE_acceptor: CCTE's 5alpha-reductase NanoBRET Target Engagement Assay - Autofluorescence Screen, Deisenroth Lab (AID 2284321).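 Note: compound fluorescence in the acceptor channel under 460 nm excitation flags autofluorescence artifacts.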 Particulars: actives raise or lower the signal. The gist of the method:
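Chemicals diluted to a nominal 100 uM in DMSO were scanned at 460 nm excitation. Samples were read in three independent runs (n=3). Gain or loss of acceptor signal was fitted relative to DMSO.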

The subject of experiment [3] is SRD5A2 (gene 6716). The experiment is described as follows: CCTE_Deisenroth_5AR_NBTE_ratio: CCTE's 5alpha-reductase NanoBRET Target Engagement Assay - Ratio, Deisenroth Lab (AID 2284322). As to conditions: actives raise or lower the signal. In outline: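 HEK293T cells transiently expressing an SRD5A2-NanoLuc fusion (20 h post-transfection) were exposed to test chemical (10 nM - 29.9 uM, 8 points) for 3 h, then testosterone tracer for a further 2 h. Acceptor/donor BRET ratio was fitted bidirectionally against DMSO baseline.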

Experiment [4] has as its system SERPINA7 (gene 6906). The experiment is described as follows: CCTE_GLTED_hTBG: CCTE's human Thyroxine-binding Globulin (TBG) Inhibition Assay, Great Lakes Toxicology and Ecology Division (GLTED) Lab (AID 2284343; active = hit-call score of the fitted dose curve at least 0.9, where 1 is the maximum;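 note: active chemicals lower fluorescence versus DMSO baseline by displacing probe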). In outline:
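Human thyroxine-binding globulin was exposed to each chemical for 2 hours, during which the ANSA probe could be displaced. Fluorescence was then measured at 380/475 nm, and loss of signal was analysed relative to DMSO.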

Read-out in experiment [5]: CD69, CD69 (gene 969)
The experiment is described as follows: BSK_LPS_CD69: BioMAP Diversity Plus: LPS Assay for CD69 Biomarker Activity (AID 2284303). As to conditions: primary human HUVEC with PBMC. In outline:
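CD69 surface levels were read by ELISA after 24 h chemical treatment of an LPS-stimulated HUVEC plus PBMC co-culture; positive-direction fit against DMSO vehicle.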

Experiment [6] has as its system IYD (gene 389434). Put plainly: CCTE_GLTED_hIYD: CCTE's human Iodotyrosine Deiodinase (xIYD) Inhibition Assay, Great Lakes Toxicology and Ecology Division (GLTED) Lab (AID 2284317; active = hit-call score of the fitted dose curve at least 0.9, where 1 is the maximum;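 note: cell-free human IYD enzyme made in baculovirus insect cells; iodide freed from monoiodotyrosine measured by cerium arsenite color change at 420 nm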). The gist of the method: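 Deiodination of MIT by insect-cell-produced human IYD is measured after a 3 h incubation with test chemical. Free iodide passes through a Dowex column and accelerates Sandell-Kolthoff Ce4+ reduction, read at 420 nm; run in triplicate.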

The nature of experiment [7]: CCTE_Padilla_ZF_Score.Craniofacial: CCTE's 144 Hour Post-fertilization zebrafish Assay Score for Craniofacial Malformation, Padilla Lab (AID 2284405). In outline: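 Craniofacial defects were scored at 6 dpf by two blinded observers using stereomicroscopy. Exposure of wild-type embryos began at 6–8 hpf in sealed wells of 10% Hanks' solution at 26C, with chemical removed by rinsing at 5 dpf.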

Experiment [8] can be described thus: CCTE_Padilla_ZF_Score.Edema: CCTE's 144 Hour Post-fertilization zebrafish Assay Score for Edema Malformation, Padilla Lab (AID 2284406). In outline:
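Edema scored at 6 dpf by two blinded observers under a stereo microscope, in single outbred wild-type larvae exposed from 6-8 hpf in sealed wells (Hanks', 26C, 14:10 h light) and chemical-free after a 5 dpf rinse.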

Experiment [9] can be described thus: CCTE_Mundy_HCI_iCellGluta_NOG_NeuriteLength: CCTE's Neurite Outgrowth Assay in iCellGluta cells for Neurite Length, Mundy Lab (AID 2284318; active = hit-call score of the fitted dose curve at least 0.9, where 1 is the maximum). The gist of the method: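 Automated high-content imaging of betaIII-tubulin (Alexa Fluor-488) and Hoechst-stained cells gave neurite length, normalized to the DMSO baseline.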
Experiment [10] can be described thus: CCTE_Mundy_HCI_iCellGluta_NOG_NeuronCount: CCTE's Neurite Outgrowth Assay in iCellGluta cells for Neuron Count, Mundy Lab (AID 2284340; active = hit-call score of the fitted dose curve at least 0.9, where 1 is the maximum;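 note: cells fixed about 48 h after compound addition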). The gist of the method: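 Neuron count read by automated high-content imaging of Hoechst 33342 and betaIII-tubulin/Alexa Fluor-488 labelling in human iPSC glutamatergic neurons. Activity fitted relative to DMSO.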
The nature of experiment [11]: CCTE_Mundy_HCI_iCellGluta_NOG_NeuriteCount: CCTE's Neurite Outgrowth Assay in iCellGluta cells for Neurite Count, Mundy Lab (AID 2284342; active = hit-call score of the fitted dose curve at least 0.9, where 1 is the maximum;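 note: chemical exposure about 48 hours starting 2 hours after plating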).
Experiment [12] in a line: IUF_NPC4_neurite_length_120hr: Leibniz Research Institute for Environmental Medicine (IUF) 120-hour Neuronal Morphology Assay for Neurite Length (NPC4) (AID 2284302). The gist of the method: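 Neurite length, the mean in um across TUBB3-stained neurons, is derived by skeletonization of high-content images after 120 h differentiation. Compound exposure, 7 concentrations plus solvent control, ran from plating of hNPC spheres on poly-D-lysine/laminin, with medium half-replaced on day 3.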

Experiment [13] in a line: IUF_NPC4_neurite_area_120hr: Leibniz Research Institute for Environmental Medicine (IUF) 120-hour Neuronal Morphology Assay for Neurite Area (NPC4) (AID 2284305; active = hit-call score of the fitted dose curve at least 0.9, where 1 is the maximum). The gist of the method: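 Neurite area (pixels, nuclei excluded) of TUBB3-positive neurons from hNPC spheres differentiating 5 days under continuous exposure at 37 C, 5% CO2. High-content imaging; loss of signal versus DMSO control across 7 concentrations.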

The nature of experiment [14]: IUF_NPC2-5_cytotoxicity_72hr: Cytotoxicity Assessment at 72 hours in the Leibniz Research Institute for Environmental Medicine (IUF) Neural Progenitor Cell Migration and Differentiation Assay for Cytotoxicity (NPC2-5) (AID 2284306; active = hit-call score of the fitted dose curve at least 0.9, where 1 is the maximum;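 note: LDH release into supernatant measured by resorufin fluorescence marking membrane damage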). The gist of the method: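 Membrane-integrity cytotoxicity at 72 h, read as LDH-driven resorufin fluorescence in supernatant. hNPC spheres from fetal cortex differentiate on coated plates in N2 medium, 37C, 5% CO2; seven serial compound concentrations plus solvent control (DMSO ≤0.1%).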

Experiment [15] in a line: IUF_NPC2-5_cytotoxicity_120hr: Cytotoxicity Assessment at 120 hours in the Leibniz Research Institute for Environmental Medicine (IUF) Neural Progenitor Cell Migration and Differentiation Assay (NPC2-5) (AID 2284307; active = hit-call score of the fitted dose curve at least 0.9, where 1 is the maximum). The gist of the method:
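Fluorescence (RFU) from LDH-driven resazurin reduction in medium supernatants measured loss of membrane integrity after 120 h of compound exposure of differentiating primary human neural progenitor spheres on an extracellular matrix.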

The nature of experiment [16]: IUF_NPC2-5_cell_number_120hr: Cell Number Assessment at 120 hours in the Leibniz Research Institute for Environmental Medicine (IUF) Neural Progenitor Cell Migration and Differentiation Assay (NPC2-5) (AID 2284308).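 Note: count of Hoechst-stained nuclei in migration zone around plated human neural progenitor spheres.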 In outline:
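Cell number is taken as all Hoechst-positive nuclei detected in the area into which cells migrate out of the sphere, scored at 120 h and referenced to DMSO solvent control, which was kept at no more than 0.1%.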

Experiment [17] can be described thus: IUF_NPC2-5_viability_120hr: Viability Assessment at 120 hours in the Leibniz Research Institute for Environmental Medicine (IUF) Neural Progenitor Cell Migration and Differentiation Assay (NPC2-5) (AID 2284312). In outline:
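Alamar blue resorufin fluorescence read after 5 days of differentiation, with compound present from day 0 and replenished at day 3. Primary hNPC spheres on laminin-coated plates, 37C; seven concentrations plus solvent control, fitted against DMSO.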

Experiment [18] can be described thus: IUF_NPC1_cytotoxicity_72hr: Cytotoxicity Assessment at 72 hours in the Leibniz Research Institute for Environmental Medicine (IUF) Neural Progenitor Cell Proliferation Assay (NPC1) (AID 2284332; active = hit-call score of the fitted dose curve at least 0.9, where 1 is the maximum;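 note: rising LDH signal means more cytotoxicity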). The gist of the method: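 Membrane-integrity loss is scored from LDH released into the medium, detected as resorufin fluorescence, with activity fitted upward relative to baseline. Test material stays on human fetal-derived progenitor spheres for 72 h.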

The structures appear in SMILES notation. “And” between values parts separate entries of the source, which are not always exact repeats. Identical values can stand only once. Inconclusive results are not listed. The source made the active and inactive calls. Rule for the calls, unless noted: active = hit-call score of the fitted dose curve at least 0.9, where 1 is the maximum; inactive = score below 0.9.

The AC50 is the concentration giving half of the maximal activity seen. On to `CN(C)c1ccc(C(=N)c2ccc(N(C)C)cc2)cc1`, for which the outcome in [1] and in experiment [2] was inactive. Moreover, in experiment [3], the concentration at half-maximal activity (AC50) was 22.6 µM (active).
`CN(C)c1ccc(N=Nc2ccccc2C(=O)O)cc1`: in experiment [4], the concentration at half-maximal activity (AC50) was 25.6 µM (active).
In the case of `CCCCC(CC)COCC1CO1` (configuration not stated), the outcome in [5] was inactive.
Regarding `CCCCCCCCCCCCCOP(=O)(O)O`, the half-maximal activity concentration (AC50) in [6] was 40.2 µM (active); in [4] it was 2.24 µM (active).
`FC(F)=C(F)OC(F)(F)C(F)(F)C(F)(F)F`: the outcome in experiment [7] and in experiment [8] was inactive.
As to `CCOC(F)(F)C(F)(F)C(F)(F)C(F)(F)F`, the result in experiment [7] and in [8] was inactive.
Take `CCOC(=O)Cc1cccc2ccccc12`: the AC50 in [4] is 13.4 µM (active).
Turning to `CCCCCCCC/C=C\CCCCCCCC(=O)O`, the results for the half-maximal activity concentration (AC50) in experiment [6] and in experiment [4] were 41 µM (active) and 8.56 µM (active), respectively. Further, the compound was called inactive in [1], in experiment [2] and in [3].
In the case of `CC/C=C\C/C=C\C/C=C\CCCCCCCC(=O)O`, the result in [6] was inactive.
On to `Nc1ccc(N)c(Cl)c1`, for which, in experiment [5], the AC50 is 4.71 µM (active) and 1.81 µM (active).
With `CN1C(=O)N(C)C(O)C1O` (configuration not stated), the result in experiment [5] was inactive.
Turning to `CCOC(=O)c1ccccc1C(=C1C=C(Br)C(=O)C(Br)=C1)c1cc(Br)c(O)c(Br)c1`, the half-maximal activity concentration (AC50) in [5] is 8.66 µM (active) and 7.45 µM (active).
For the compound `N[C@H]1C(O)O[C@H](CO)[C@H](O)[C@@H]1O` (some centres not stated), the compound was called inactive in [9], in experiment [10] and in experiment [11].
For the compound `O=C(C=Cc1ccccc1)OCc1ccccc1`, in [4], the AC50 was 25.7 µM (active).
Take `O=C1CCCN1CCO`: the outcome in experiment [5] was inactive.
Take `Nc1ncn([C@@H]2O[C@H](CO)[C@@H](O)[C@H]2O)c(=O)n1`: the result in experiment [12], in experiment [13], in experiment [14], in experiment [15], in experiment [16] and in experiment [17] was inactive. The result in experiment [18], in experiment [10] and in experiment [11] was inactive. Moreover, in experiment [9], the AC50 was 7.87 µM (active).
With `CCN(CCC#N)c1ccc(N=Nc2c(Cl)cc([N+](=O)[O-])cc2Cl)cc1`, the AC50 in experiment [6] was 152 µM (active); in experiment [3], 10 µM (active). Also, the compound was classed as inactive in experiment [1] and in experiment [2].
On to `Cc1ccc(C(C)c2ccc(C)c(C)c2)cc1C`, for which the compound was classed as inactive in experiment [1] and in experiment [2]. In addition, the half-maximal activity concentration (AC50) in experiment [3] is 50 µM (active); in experiment [4] it was 1.8 µM (active).
For `CC=CC(F)(F)C(F)(F)C(F)(F)F`, the call in [7] and in experiment [8] was inactive.
As for `C=C[Si](OC(C)=O)(OC(C)=O)OC(C)=O`, the result in experiment [5] was inactive.
